The structures appear in SMILES notation. Compounds without any hit were thinned out: in the full panel of roughly 79,000, 15% have a hit. The source made the active and inactive calls. No stated cut-off is given here; in the data, active means growth inhibition above about 70%; inactive means the rest.

A short description of the assay: NCI Yeast Anticancer Drug Screen. Data for the rad52 strain (AID 147).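 Further: 0% = growth of vehicle-treated control cultures.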 Particulars: S. cerevisiae rad52 mutant growth inhibition; at 11.0 µM; hits give high values. The procedure, abridged: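 Inhibition of yeast growth, referenced to vehicle controls, was the measured output for a strain with defective DNA damage repair.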
Consider `CCCc1cc(C(=O)OCC)cc(CCC)c1O`, for which the growth inhibition is -9% (inactive).
`CC(C)[N+]([O-])(CCCNc1c2ccccc2nc2cccc([N+](=O)[O-])c12)C(C)C`: the growth inhibition is 94% (active).
With `COc1cc2c3c(cccc3c1)C(=O)N(CCN(C)C)C2=O`, the growth inhibition is 20% (inactive).
The value for `NC(=O)NN=C(CS)CS` was 19% (inactive).
Next, `Cc1ccc(NC(=O)/C(Cl)=C(\Cl)C(=O)O)cc1C`: 42% (inactive); `CCN(CC)CC[n+]1ccc2c(C)c3[nH]c4ccc(O)cc4c3c(C)c2c1`: 67% (inactive); `CC(CC(C)(C)[N+](C)(C)C)[N+](C)(C)C` (stereo not given): 13% (inactive).
Next, `COc1ccc(OC)c2cc3ccccc3cc12`: 6% (inactive); `Nc1ncncc1C(C1=C(O)COC1=O)C1=C(O)COC1=O`: -1% (inactive).
As for `CSC1=NNC(SC)=NN1`, the growth inhibition was 3% (inactive).
Next, `Cc1c(Cl)ccc2c1S(=O)(=O)c1cccc(Cl)c1-2`: -4% (inactive).
In the case of `[O-][n+]1c2ccc(O)cc2nc2ccc(Cl)cc21`, the growth inhibition was 45% (inactive).
The value for `COc1ccc2ccc3ccccc3c2c1C=O` was -3% (inactive); that for `Nc1ccc2c(c1)C(=O)c1cccc(N)c1C2=O` was 89% (active); that for `O=C(c1ccc(Cl)cc1Cl)C(Cl)Cl` was 14% (inactive).
Next, `COc1cc(C(=O)/C=C/c2ccccc2O)ccc1O`: 98% (active).
The value for `O=Cc1cccc2ccc3ccccc3c12` was 7% (inactive).
Turning to `O=C(Nc1ccc(Cl)cc1)OCC#CCCl`, the growth inhibition is 15% (inactive).
Next, `Cn1ccnc1Oc1ccc(Cl)cc1`: 7% (inactive).
For `c1ccc2c(c1)C(=NCCCN1CCCCCC1)c1cccn1-2`, the growth inhibition is -5% (inactive).

These data come from PubChem BioAssay (NCI).
